Experimental data from PubChem BioAssay (Tox21).
Inconclusive results are not listed. Activity calls are given as the source filed them. Calls follow the shape of the dose curve; as a rule, active = well fitted curve in the direction sought with a large enough effect in the repeat runs; inconclusive = weak or mixed curves; inactive = no such curve, though single readings can be large; an effect the other way counts as inactive or inconclusive.

Experiments:
[1] = Caspase-3/7 induction in HepG2 cells by small molecules, qHTS assay (AID 1346978); also: nearly all actives have a fitted effect of over 15% in size
Summary of the method: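 Caspase-3/7 induction was measured by Caspase-Glo 3/7 luminescence (30 min, room temperature) after a 17 hr compound exposure of wild-type HepG2 cells seeded at 2,000 per well and pre-incubated 5 hr.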

[2] = Caspase-3/7 induction in CHO-K1 cells by small molecules, qHTS cell viability counter screen (AID 1346979); also: nearly all actives have a fitted effect of over 35% in size; also: potency is read from the fitted curve at half-maximal effect
Summary of the method: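 Following a 5hr settling period, CHO-K1 cells at 1,500 per well received DMSO-dissolved compounds. Cell viability was quantified 16hr later by CellTiter-Fluor fluorescence, measured after 1hr with reagent at 37C.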

[3] = Caspase-3/7 induction in CHO-K1 cells by small molecules, qHTS assay (AID 1346980); also: nearly all actives have a fitted effect of over 15% in size
Summary of the method: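 Luminescent Caspase-Glo 3/7 read (30min, room temperature) quantified apoptosis induction. Cells were wild-type CHO-K1, treated with compound for 17hr at 37 C and 5% CO2.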

[4] = Caspase-3/7 induction in HepG2 cells by small molecules, qHTS cell viability counter screen (AID 1346981); also: series mostly up to about 92 µM; nearly all actives have a fitted effect of over 30% in size
Summary of the method: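 CellTiter-Fluor fluorescence measured viability in the same wells used for Caspase-Glo 3/7. HepG2 (wild type) at 2,000 cells/well were pre-incubated 5 hr, dosed, and given reagent at 16 hr, with 1 hr further at 37C.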

[5] = biological target: Cytochrome P450 2D6 (Homo sapiens) (UniProt P10635); test: Cytochrome P450 Family 2 Subfamily D Member 6 (CYP2D6) small molecule antagonists: luciferase reporter qHTS assay (AID 1671196); also: nearly all actives have a fitted effect of over 50% in size; also: potency is read from the fitted curve at half-maximal effect; as to activity change, negative = inhibition: series mostly up to about 120 µM
Sequence of Cytochrome P450 2D6 (Homo sapiens) (P10635 whole entry, looked up): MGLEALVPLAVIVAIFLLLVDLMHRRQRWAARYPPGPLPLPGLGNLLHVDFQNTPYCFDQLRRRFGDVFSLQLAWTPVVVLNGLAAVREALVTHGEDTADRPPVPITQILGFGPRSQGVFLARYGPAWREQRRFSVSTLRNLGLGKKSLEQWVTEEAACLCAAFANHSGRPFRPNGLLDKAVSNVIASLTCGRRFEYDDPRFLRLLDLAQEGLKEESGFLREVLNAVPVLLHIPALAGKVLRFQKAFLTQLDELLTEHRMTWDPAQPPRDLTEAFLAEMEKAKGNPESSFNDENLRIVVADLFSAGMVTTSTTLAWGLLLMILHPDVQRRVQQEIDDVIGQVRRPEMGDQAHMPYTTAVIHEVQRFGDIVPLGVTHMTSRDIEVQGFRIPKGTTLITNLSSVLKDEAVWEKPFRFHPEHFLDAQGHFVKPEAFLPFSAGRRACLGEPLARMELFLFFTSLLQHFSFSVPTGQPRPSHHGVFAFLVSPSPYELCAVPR
Summary of the method: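 CYP2D6 activity was followed as luminescence from its luciferin product after a 1 h NADPH-driven reaction at room temperature. Enzyme-substrate mix and compound were pre-incubated for 10 min, and the signal was read 20 min after adding detection reagent.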

[6] = biological target: Nuclear receptor subfamily 1 group I member 2 (Homo sapiens) (UniProt O75469); test: Human pregnane X receptor (PXR) small molecule agonists, qHTS assay (AID 1346982); also: nearly all actives have a fitted effect of over 35% in size; also: potency is read from the fitted curve at half-maximal effect
Sequence of Nuclear receptor subfamily 1 group I member 2 (Homo sapiens) (O75469 whole entry, looked up): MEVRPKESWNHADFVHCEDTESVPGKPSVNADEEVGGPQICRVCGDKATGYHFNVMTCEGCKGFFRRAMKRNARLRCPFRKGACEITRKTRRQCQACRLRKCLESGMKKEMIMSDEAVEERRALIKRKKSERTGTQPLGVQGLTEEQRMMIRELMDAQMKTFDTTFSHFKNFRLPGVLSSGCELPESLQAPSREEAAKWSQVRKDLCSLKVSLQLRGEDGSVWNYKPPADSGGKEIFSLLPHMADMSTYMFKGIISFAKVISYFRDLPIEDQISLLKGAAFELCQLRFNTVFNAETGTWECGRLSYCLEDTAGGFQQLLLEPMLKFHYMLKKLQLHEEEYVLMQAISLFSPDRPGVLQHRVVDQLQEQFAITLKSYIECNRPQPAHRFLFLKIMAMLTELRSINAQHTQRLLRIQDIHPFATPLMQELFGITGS
Summary of the method: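 Agonist mode: luminescence from ONE-Glo after 24 h compound exposure at 37C in HepG2 cells carrying hPXR-responsive CYP3A4 luciferase, plated in charcoal-stripped serum medium 5 h beforehand.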

[7] = biological target: Cytochrome P450 2C19 (Homo sapiens) (UniProt P33261); test: Cytochrome P450 Family 2 Subfamily C Member 19 (CYP2C19) small molecule antagonists: luciferase reporter qHTS assay (AID 1671197); also: nearly all actives have a fitted effect of over 65% in size; also: potency is read from the fitted curve at half-maximal effect; as to activity change, negative = inhibition: series mostly up to about 120 µM
Sequence of Cytochrome P450 2C19 (Homo sapiens) (P33261 whole entry, looked up): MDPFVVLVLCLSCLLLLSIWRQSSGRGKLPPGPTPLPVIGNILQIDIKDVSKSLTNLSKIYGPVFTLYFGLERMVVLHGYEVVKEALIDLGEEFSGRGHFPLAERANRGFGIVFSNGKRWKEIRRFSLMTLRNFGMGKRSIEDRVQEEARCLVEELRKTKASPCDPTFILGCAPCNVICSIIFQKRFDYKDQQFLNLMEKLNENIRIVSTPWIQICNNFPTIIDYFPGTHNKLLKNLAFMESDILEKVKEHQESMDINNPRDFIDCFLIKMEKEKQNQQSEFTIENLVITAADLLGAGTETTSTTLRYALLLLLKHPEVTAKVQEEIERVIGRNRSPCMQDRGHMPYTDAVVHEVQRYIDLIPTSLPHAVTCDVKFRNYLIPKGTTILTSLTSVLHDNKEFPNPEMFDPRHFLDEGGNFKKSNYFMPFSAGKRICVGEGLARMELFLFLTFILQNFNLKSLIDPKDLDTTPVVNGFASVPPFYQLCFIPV
Summary of the method: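 Enzyme-substrate mix with proluciferin substrate (P450-Glo CYP2C19 system) preincubated with compounds 10 min at room temperature; NADPH regeneration solution added, 37C for 1 h; detection reagent stops reaction, luminescence read after 20 min. Ketoconazole positive control.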

[8] = biological target: Nuclear receptor subfamily 1 group I member 2 (Rattus norvegicus) (UniProt Q9R1A7); test: Rat pregnane X receptor (rPXR) activation by small molecules, qHTS assay (AID 1346983); settings: rPXR luciferase reporter cells, One-Glo luminescence, 24 h; max activation: hits give high values; also: nearly all actives have a fitted effect of over 20% in size; also: potency is read from the fitted curve at half-maximal effect
Sequence of Nuclear receptor subfamily 1 group I member 2 (Rattus norvegicus) (Q9R1A7 whole entry, looked up): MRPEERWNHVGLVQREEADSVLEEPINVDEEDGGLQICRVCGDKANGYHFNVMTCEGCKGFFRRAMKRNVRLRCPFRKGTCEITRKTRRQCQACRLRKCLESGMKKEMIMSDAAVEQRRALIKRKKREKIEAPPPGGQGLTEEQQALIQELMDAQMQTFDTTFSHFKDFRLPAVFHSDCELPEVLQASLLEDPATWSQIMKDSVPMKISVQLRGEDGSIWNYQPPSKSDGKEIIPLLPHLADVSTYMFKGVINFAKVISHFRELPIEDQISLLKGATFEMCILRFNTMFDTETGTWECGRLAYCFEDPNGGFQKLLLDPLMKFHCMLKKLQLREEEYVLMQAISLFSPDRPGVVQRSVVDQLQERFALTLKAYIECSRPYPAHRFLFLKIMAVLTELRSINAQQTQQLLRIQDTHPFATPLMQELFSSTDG
Summary of the method: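 Luminescent readout (One-Glo luciferase, 30 min room temperature) followed 24 hr compound treatment at 37 C of rPXR cells plated 2,000 per well and preincubated 5hr; qHTS format with compounds delivered in DMSO.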

[9] = biological target: Nuclear receptor subfamily 1 group I member 2 (Homo sapiens) (UniProt O75469); test: CYP3A4 induction through human pregnane X receptor (PXR) by small molecules, qHTS assay (AID 1346984); also: nearly all actives have a fitted effect of over 40% in size
Summary of the method: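 Read-out is luminescence after One-Glo addition, following a 3 hr, 37C incubation with Luciferin-IPA CYP3A4 substrate (3uM final). Before that, compounds were on DPX-2 cells (HepG2 co-transfected with PXR element plus CYP3A4-promoter luciferase) for 24 hr at 37C.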

[10] = biological target: Nuclear receptor subfamily 1 group I member 2 (Homo sapiens) (UniProt O75469); test: Human pregnane X receptor (PXR) activation by small molecules, qHTS assay (AID 1346985); also: nearly all actives have a fitted effect of over 40% in size; also: potency is read from the fitted curve at half-maximal effect
Summary of the method: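 DPX-2 cells (HepG2 co-transfected with a PXR response element and a CYP3A4-promoter luciferase construct) were seeded at 2,000 per well, rested 5 hr at 37C, then exposed to DMSO-dissolved compounds for 24 hr. Activation was read as luciferase luminescence.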
% is scaled to controls: 0 for no effect and ±100 for the full control effect.

CCOc1ccc(O)cc1
inactive: Potency [1] | Potency [2] | Potency [3] | Potency [4] | Potency [5]

O=C(O)c1ccccc1Cl
inactive: Potency [1] | Potency [2] | Potency [3] | Potency [4] | Potency [6] | Potency [7]

OC[C@H]1O[C@@H](OCCc2ccc(O)cc2)[C@H](O)[C@@H](O)[C@@H]1O
inactive: Potency [1] | Potency [2] | Potency [3] | Potency [4] | Potency [6] | Potency [7]

C=C(C)C(=O)OCCO
inactive: Potency [1] | Potency [2] | Potency [3] | Potency [4] | Potency [5]

S=C([S-])NCCNC(=S)[S-].[Mn+2]
inactive: Potency [1] | Potency [2] | Potency [3] | Potency [4]
active: Potency [6] 30.6 µM | Potency [7] 17.8 µM

Nc1ccccc1S(=O)(=O)c1ccccc1
inactive: Potency [1] | Potency [2] | Potency [3] | Potency [4] | Potency [5] | Potency [7]

C#Cc1cccc(Nc2ncnc3cc(OCCOC)c(OCCOC)cc23)c1
inactive: Potency [1] | Potency [3] | max activation [8] -7.82% | Potency [9] | Potency [5] | Potency [7]
active: Potency [2] 6.68 µM | Potency [6] 7.5 µM

CCCCC
inactive: Potency [1] | Potency [2] | Potency [3] | max activation [8] -1.52% | Potency [9] | Potency [10] | Potency [5] | Potency [7]
active: Potency [6] 53.6 µM

O=C(NCCO[N+](=O)[O-])c1cccnc1
inactive: Potency [1] | Potency [2] | Potency [3] | Potency [4] | max activation [8] -6.7%

CCCCC(CC)COC(=O)COc1ccc(Cl)cc1Cl (stereo not given)
active: Potency [7] 20.3 µM
inactive: Potency [1] | Potency [2] | Potency [3] | Potency [4] | Potency [6]

CC(=O)c1cccc([N+](=O)[O-])c1
inactive: Potency [1] | Potency [2] | Potency [3] | Potency [4] | Potency [6] | Potency [7]

CCC(=O)O[C@]1(C(=O)CCl)[C@@H](C)C[C@H]2[C@@H]3CCC4=CC(=O)C=C[C@]4(C)[C@@]3(F)[C@@H](O)C[C@@]21C
active: Potency [8] 2.24 µM | Potency [5] 15.5 µM
inactive: Potency [1] | Potency [2] | Potency [3] | Potency [4]

C/C=C/C(=O)CC
active: Potency [6] 10.5 µM
inactive: caspase activation [1] 0.108% [at 19 µM] | activity change, negative = cytotoxicity [2] 0.0214% [at 19 µM] | caspase-3/7 activation [3] 1.13% [at 19 µM] | activity change, negative = cytotoxicity [4] -1.71% [at 19 µM] | activity change, negative = inhibition [5] 0.0645% [at 23.6 µM] | Potency [7]

CC1=CCCC(C)(C)C12CCC(C)O2 (stereo not given)
inactive: Potency [1] | Potency [2] | Potency [3] | Potency [4] | Potency [7]
active: Potency [6] 54.5 µM

CC(C)(C)Cl
inactive: Potency [1] | Potency [2] | Potency [3] | Potency [4] | Potency [5] | Potency [7]

CCCCCCOC(=O)NC(=N)c1ccc(NCc2nc3cc(C(=O)N(CCC(=O)OCC)c4ccccn4)ccc3n2C)cc1
active: Potency [2] 29.8 µM | Potency [6] 11.9 µM
inactive: Potency [1] | Potency [3]

CN(Cc1ccc(C(C)(C)C)cc1)Cc1cccc2ccccc12
active: Potency [5] 0.347 µM
inactive: Potency [1] | Potency [2] | Potency [3] | Potency [4] | max activation [8] 1.25%

CC(COCCO)OCCO (stereo not given)
inactive: Potency [1] | Potency [2] | Potency [3] | Potency [4] | Potency [7]
active: Potency [5] 25.8 µM

O=S(=O)(Oc1ccc(Cl)cc1)c1ccccc1
active: Potency [6] 54.5 µM | Potency [5] 31.7 µM | Potency [7] 0.894 µM
inactive: Potency [1] | Potency [2] | Potency [3] | Potency [4]

O=C(O)C1(C(=O)O)CCC1.[NH2-].[NH2-].[Pt+2]
active: Potency [7] 21.9 µM
inactive: Potency [1] | Potency [2] | Potency [3] | Potency [4] | Potency [6]

O=S(c1cc(Cl)cc(Cl)c1O)c1cc(Cl)cc(Cl)c1O
inactive: Potency [1] | Potency [3] | Potency [4] | Potency [6] | max activation [8] -2.94% | Potency [9] | Potency [5]

C=CCOc1ccccc1OCC(O)CNC(C)C (stereo not given)
active: Potency [5] 9.77 µM
inactive: Potency [1] | Potency [3] | Potency [4] | Potency [6] | max activation [8] 5.72% | Potency [9] | Potency [10] | Potency [7]

CC(=O)[O][Al][O]C(C)=O
inactive: Potency [1] | Potency [3] | Potency [4] | Potency [6] | max activation [8] -1.35% | Potency [9] | Potency [10] | Potency [5] | Potency [7]

Cc1oc2c(NC(=O)c3c(Cl)cccc3Cl)cccc2c1C(C)(C)O
inactive: Potency [1] | Potency [3] | Potency [5] | Potency [7]
active: Potency [2] 61.1 µM | Potency [6] 1.09 µM

COc1cccc(N(C)C(=S)Oc2ccc3c(c2)CCCC3)n1
inactive: Potency [1] | Potency [3] | Potency [4] | Potency [5]
active: Potency [6] 8.41 µM | Potency [10] 1.26 µM | Potency [7] 2.75 µM
